Source: PubChem (several laboratories)
FXIa mix inh: FXIa protease inhibitors in compound pools, primary screen, biochemical, 10-compound mixtures | inhibition, % at 5 µM | purified FXIa, fluorogenic substrate, pooled mixtures | Coagulation factor XI (Homo sapiens), P03951 | hit rate 0.19% among 62,000;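 note: each value is inhibition by a whole ten-compound pool holding the compound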
FXIIa mix inh: human factor XIIa inhibitors, primary screen, biochemical, pooled compound mixtures, fluorogenic substrate; Coagulation factor XII (Homo sapiens), P00748; purified FXIIa; inhibition, % at 5 µM; hit rate 0.2% among 62,000; AID 684, 2007
Target sequence (P00748 20-372 limits assumed): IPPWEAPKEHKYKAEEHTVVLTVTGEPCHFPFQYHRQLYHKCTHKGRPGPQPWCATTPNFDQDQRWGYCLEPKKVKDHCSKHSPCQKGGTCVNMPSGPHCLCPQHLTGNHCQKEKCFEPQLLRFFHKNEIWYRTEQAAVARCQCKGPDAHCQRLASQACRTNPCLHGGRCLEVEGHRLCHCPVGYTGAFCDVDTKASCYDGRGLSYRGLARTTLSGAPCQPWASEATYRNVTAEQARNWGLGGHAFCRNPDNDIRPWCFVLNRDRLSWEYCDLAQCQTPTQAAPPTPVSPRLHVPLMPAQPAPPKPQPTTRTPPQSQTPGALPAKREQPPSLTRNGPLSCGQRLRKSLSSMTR
Target sequence (P00748 373-615 limits assumed): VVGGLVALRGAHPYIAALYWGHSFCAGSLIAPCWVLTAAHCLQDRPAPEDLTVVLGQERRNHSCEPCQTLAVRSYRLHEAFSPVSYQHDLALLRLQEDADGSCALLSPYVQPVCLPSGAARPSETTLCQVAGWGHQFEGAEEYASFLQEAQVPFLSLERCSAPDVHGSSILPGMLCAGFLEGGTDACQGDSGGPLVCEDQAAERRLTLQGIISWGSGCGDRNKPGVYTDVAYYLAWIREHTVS
D1 mod: D1 CRE-luciferase signal change, two-sided – cell-based, HEK293 D1, dopamine EC30, D1 allosteric modulator project, primary screen; D(1A) dopamine receptor (Homo sapiens), P21728; dopamine EC30 potentiation; actives deviate in either direction; B-score at 10 µM; hit rate 5.9% among 58,000;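 active = luminescence count or its row- and column-corrected plate score outside the 99.7% band of the plate's sample wells, on either side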
DAT uptake mod: changed hDAT dopamine uptake under cocaine IC80, either direction, primary screen, cocaine antagonist project, cell-based, LLC-PK1 hDAT, [14C]-dopamine uptake, MLSMR. Sodium-dependent dopamine transporter (Homo sapiens), Q01959. LLC-PK1 hDAT cells, [14C]-dopamine uptake with cocaine IC80; actives deviate in either direction. B-score at 10 µM. hit rate 1.3% among 110,000;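 active = Z score or B-score, a plate-position-corrected score, falls beyond the plate's 99.7% confidence bounds, in either direction; inactive = both scores lie inside the 99.7% bounds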
M1 antagonist: antagonists of rat M1 muscarinic receptor | hit rate 3.4% among 64,000 | CHO-M1 cells, Fluo-4 calcium, ACh EC80 antagonist mode; hits give low values | B-score at 10 µM | Muscarinic acetylcholine receptor M1 (Rattus norvegicus), P08482;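 active = calcium fluorescence response, raw or row-and-column corrected B-score, differing from the plate sample mean either way at a set confidence level, mostly lower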
M1 ag: M1 muscarinic receptor agonists, primary screen, CHO-M1 cells, Fluo-4 calcium, agonist mode; Muscarinic acetylcholine receptor M1; Fluo-4 calcium fluorescence; hits give high values; B-score at 10 µM; hit rate 3% among 64,000; AID 626, 2007;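 active = fluorescence rise, raw or as B-score row- and column-corrected plate score, outside the 99.7% band of its plate's samples, either direction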
M1 agonist conf: rat M1 muscarinic receptor agonists, confirmation, CHO-M1 cells, Fluo-4 calcium, duplicate retest | hit rate 19% among 1,700 | Fluo-4 calcium fluorescence, agonist mode; actives lie on both sides | shares compounds with M1 ag | AID 1488, 2009 | fluorescence change (max-min) at 10 µM;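 active = fluorescence change differs from the solvent-only DMSO control mean at a set confidence level in both duplicate runs; inconclusive = differs from solvent-only control mean in just one of two runs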;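 note: an EC20 dose of acetylcholine follows compound addition during the same imaging run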
M4 agonist ctr: agonist activity at rat M4 receptor, confirmation, counter-screen for M1 allosteric modulator project, cell-based, agonist mode | shares compounds with M1 ag | CHO M4/Gqi5 cells, Fluo-4 calcium fluorescence; actives lie on both sides | hit rate 9% among 1,700 | fluorescence change (max-min) at 10 µM;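 active = fluorescence change differing from the plate's solvent-only control wells at 99.7% confidence in both duplicates, whether higher or lower; inconclusive = differs from solvent controls in only one of two duplicates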
Numbers stand for hits; n = inactive; u = inconclusive; x = not tested or not shown. Rows were chosen to be rich in hits. Some 7.4% of all compounds tested hit in one or more screens of this group. Cut-off read from the data, not from the text of the source, unless noted: active = inhibition above about 20% (passing the limit was not always enough); inactive = the rest.

SMILES | FXIa mix inh | FXIIa mix inh | D1 mod | DAT uptake mod | M1 antagonist | M1 ag | M1 agonist conf | M4 agonist ctr
CCOC(=O)Nc1cccc(C(=O)O)c1 | x | x | x | n | x | x | x | x
CCOC(=O)c1ccc(N/C=C/C(=O)c2ccco2)cc1 | x | x | x | n | x | x | x | x
Cc1noc(C(=O)Nc2sc3c(c2C#N)CCC3)c1Cl | n | n | n | n | n | -3.6 | n | n
C=CCn1c(=O)/c(=C/c2ccc(C)o2)s/c1=C(/C#N)C(=O)c1ccccc1 | n | n | n | n | n | 12 | 86 | 275
CC(C)C(=O)Nc1ccc(C(=O)NNC(=O)CCCOc2ccc(Cl)cc2Cl)cc1 | x | x | x | n | x | x | x | x
COc1cc(NC(=O)C2CC(=O)NC3=C2C(=O)CC(C)(C)C3)c(OC)cc1Cl (configuration not stated) | n | n | x | n | n | 16 | n | n
COc1cccc(-c2cc(C(F)(F)F)n3ncc(C(=O)NCC4CCCO4)c3n2)c1 (configuration not stated) | n | n | n | n | n | 6.6 | u | n
O=C1C(C=NCc2ccncc2)=C(O)c2ccccc21 | x | x | x | n | x | x | x | x
COc1ccc2nc(N3CCC(C)CC3)c(C#N)cc2c1 | n | n | n | n | n | 4 | n | u
CCOC(=O)C1CCCN(CCC(=O)Nc2ccccc2)C1 (configuration not stated) | x | x | x | n | x | x | x | x
CCCCCCNC(=O)C(C#N)c1nc2ccccc2nc1N1CCOCC1 (configuration not stated) | n | n | n | n | n | 156 | 179 | 1619
O=C(NCc1ccccc1)C(c1cccs1)N(Cc1cccs1)C(=O)c1cnccn1 (configuration not stated) | x | x | x | n | x | x | x | x
CCCOC(=O)CCc1n[nH]c(=O)[nH]c1=O | n | n | n | n | n | n | x | x
COc1ccc(NC(=O)N2CCCC(C(=O)NC(C)C)C2)cc1 (configuration not stated) | x | x | x | n | x | x | x | x
O=C(O)/C=C/C(=O)Nc1ccccc1C(=O)Nc1ccccc1 | x | x | x | n | x | x | x | x
O=C(c1ncc[nH]1)c1ccco1 | n | n | n | n | n | 3.6 | n | n
COc1ccc(CN(Cc2ccccn2)C(=O)CN2C(=O)C(C)Oc3ccccc32)cc1 (configuration not stated) | n | n | n | n | n | 15 | n | n
CC(C)(C)n1nc2c(c1NC(=O)c1ccccc1F)CS(=O)C2 (configuration not stated) | n | n | n | n | n | n | x | x
Oc1c(C(c2ccccc2)N2CCc3ccccc3C2)sc2ncnn12 (configuration not stated) | n | n | n | n | n | n | x | x
CN1CCN(c2ncnc3c2cnn3-c2ccc(Cl)cc2)CC1 | n | n | -6.2 | n | n | 2.9 | u | n
N#C[C@H]1C2OC2c2ccccc2N1C(=O)c1ccccc1 (some centres not stated) | x | x | x | n | x | x | x | x
CCOn1c(=O)c(-c2ccc(Cl)cc2)[n+]([O-])c2ccccc21 | x | x | x | n | x | x | x | x
CC1CCN(C(c2ccc(N(C)C)cc2)c2nnnn2Cc2ccccc2)CC1 (configuration not stated) | n | n | n | n | n | n | x | x
Cc1cc(Nc2ccc(Br)c(C)c2)n2nc(C)nc2n1 | n | n | x | n | n | 4.7 | u | n
COc1ccc2nc(SCC(=O)c3ccco3)[nH]c2c1 | x | x | x | n | x | x | x | x
SMILES | FXIa mix inh | FXIIa mix inh | D1 mod | DAT uptake mod | M1 antagonist | M1 ag | M1 agonist conf | M4 agonist ctr
COc1ccc(CCNc2oc(COc3ccc(Br)cc3)nc2C#N)cc1OC | n | n | x | n | n | 4.9 | -24 | -72
CCOC(=O)C1CCCN(CC(=O)NC2=Nc3ccccc3N=C(C)C2c2ccccc2)C1 (configuration not stated) | n | n | n | n | n | 7.4 | -31 | n
COc1ccc(Nc2ccnc3ccccc23)cc1 | n | n | -3.7 | n | -2 | 14 | n | n
CCC(Oc1ccccc1)C(=O)Nc1ccc(S(=O)(=O)NCC2CCCO2)cc1 (configuration not stated) | n | n | n | n | n | -2.2 | n | n
Cc1ccnc(SCC(=O)Nc2sc3c(c2C#N)CCCC3)n1 | n | n | n | n | n | 3.4 | n | u
C=C(C)CN(CC)C(=O)COc1ccc(S(=O)(=O)Nc2ccc(OC)cc2)cc1 | x | x | x | n | x | x | x | x
CCOc1ccccc1N1CCN(c2nc3ccccc3nc2C(C#N)C(=O)OC)CC1 (configuration not stated) | n | n | -4.3 | n | n | 7.7 | u | n
CCC1=C(OC(=O)N(CC)CC)N2C(=O)OC(=NCc3ccccc3)[C@]2(C)[C@H]2C1=CC[C@H]1C(=O)N(CC(=O)OC)C(=O)[C@H]12 | x | x | x | n | x | x | x | x
O=C(Nc1ccc2c(c1)OCCO2)c1c(F)cccc1F | n | n | n | n | n | n | x | x
CCOC(=O)N1CCN(c2nc3ccccc3nc2C(C#N)C(=O)NCCc2ccccc2)CC1 (configuration not stated) | n | n | n | n | n | 22 | u | n
CCOC(=O)c1c(N=CN(C)C)c(C#N)n2c1CCC2 | n | n | n | n | n | n | x | x
CCn1nc(C)c(/C=C2\CCCC3=C2OC(N)=C(C#N)C3c2c(C)nn(CC)c2C)c1C (configuration not stated) | n | n | n | n | n | 14 | 100 | u
CC(C)(C)C(=O)N1CCC(O)(CS(=O)(=O)Cc2ccccc2Cl)CC1 | x | x | x | n | x | x | x | x
O=C(CNc1ccc(Oc2ccccc2)cc1)N1CCOCC1 | n | n | n | n | n | 2.8 | u | u
Cc1nn(Cc2ccc(Cl)c(Cl)c2)c(C)c1NC(=O)c1cc(-c2ccc3c(c2)OCO3)on1 | n | n | n | n | n | 4.1 | n | n
Cc1ccc(-n2c(SCC(=O)OC(C)C)nnc2-c2ccco2)cc1 | n | n | n | n | n | n | x | x
COC(=O)c1ccc(-c2ccco2)n1Cc1nc(-c2ccc(OC)c(OC)c2)oc1C | n | n | n | n | n | 1.8 | n | n
CCCCN(C)Cc1c(O)ccc2c(-c3ccccc3)cc(=O)oc12 | n | n | x | n | -3.8 | 8.2 | n | n
CCO[C@H]1OC(C(=O)N2CCN(Cc3ccc4c(c3)OCO4)CC2)=C[C@@H](C2CCCCC2)[C@@H]1CCCO | x | x | x | n | x | x | x | x
COc1ccccc1N1CCN(c2nc3ccccc3nc2C(C#N)C(=O)OC(C)C)CC1 (configuration not stated) | n | n | n | n | n | n | x | x
CC(=O)Nc1cc(NC(C)=O)c(CC(C)C)s1 | n | n | n | n | n | n | x | x
O=C1CCC(=O)N1CNc1ccc(Oc2ccccc2)cc1 | n | n | n | n | n | -3.2 | u | n
